High-throughput results: PubChem, several laboratories
A selection: hits, their analogues and other compounds. The true share with any hit is near 1.3%.
SRC3 inh: inhibits human SRC3 coactivator. Q9Y6Q9. 0.17% of 360,000 active. inhibition, % at 3.6 µM. HEK293 GAL4-SRC3 luciferase reporter, luminescence. AID 588352;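 active means inhibition above a per-campaign cutoff, the mean of all compounds plus 3 SD, cut at about 60% in these data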;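 further: 0% = DMSO-treated cells and 100% = gossypol-treated cells at 36 µM; higher means less SRC3-driven luciferase light from the GAL4 reporter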
Target sequence (Q9Y6Q9 whole entry, looked up, the tested form may be a part): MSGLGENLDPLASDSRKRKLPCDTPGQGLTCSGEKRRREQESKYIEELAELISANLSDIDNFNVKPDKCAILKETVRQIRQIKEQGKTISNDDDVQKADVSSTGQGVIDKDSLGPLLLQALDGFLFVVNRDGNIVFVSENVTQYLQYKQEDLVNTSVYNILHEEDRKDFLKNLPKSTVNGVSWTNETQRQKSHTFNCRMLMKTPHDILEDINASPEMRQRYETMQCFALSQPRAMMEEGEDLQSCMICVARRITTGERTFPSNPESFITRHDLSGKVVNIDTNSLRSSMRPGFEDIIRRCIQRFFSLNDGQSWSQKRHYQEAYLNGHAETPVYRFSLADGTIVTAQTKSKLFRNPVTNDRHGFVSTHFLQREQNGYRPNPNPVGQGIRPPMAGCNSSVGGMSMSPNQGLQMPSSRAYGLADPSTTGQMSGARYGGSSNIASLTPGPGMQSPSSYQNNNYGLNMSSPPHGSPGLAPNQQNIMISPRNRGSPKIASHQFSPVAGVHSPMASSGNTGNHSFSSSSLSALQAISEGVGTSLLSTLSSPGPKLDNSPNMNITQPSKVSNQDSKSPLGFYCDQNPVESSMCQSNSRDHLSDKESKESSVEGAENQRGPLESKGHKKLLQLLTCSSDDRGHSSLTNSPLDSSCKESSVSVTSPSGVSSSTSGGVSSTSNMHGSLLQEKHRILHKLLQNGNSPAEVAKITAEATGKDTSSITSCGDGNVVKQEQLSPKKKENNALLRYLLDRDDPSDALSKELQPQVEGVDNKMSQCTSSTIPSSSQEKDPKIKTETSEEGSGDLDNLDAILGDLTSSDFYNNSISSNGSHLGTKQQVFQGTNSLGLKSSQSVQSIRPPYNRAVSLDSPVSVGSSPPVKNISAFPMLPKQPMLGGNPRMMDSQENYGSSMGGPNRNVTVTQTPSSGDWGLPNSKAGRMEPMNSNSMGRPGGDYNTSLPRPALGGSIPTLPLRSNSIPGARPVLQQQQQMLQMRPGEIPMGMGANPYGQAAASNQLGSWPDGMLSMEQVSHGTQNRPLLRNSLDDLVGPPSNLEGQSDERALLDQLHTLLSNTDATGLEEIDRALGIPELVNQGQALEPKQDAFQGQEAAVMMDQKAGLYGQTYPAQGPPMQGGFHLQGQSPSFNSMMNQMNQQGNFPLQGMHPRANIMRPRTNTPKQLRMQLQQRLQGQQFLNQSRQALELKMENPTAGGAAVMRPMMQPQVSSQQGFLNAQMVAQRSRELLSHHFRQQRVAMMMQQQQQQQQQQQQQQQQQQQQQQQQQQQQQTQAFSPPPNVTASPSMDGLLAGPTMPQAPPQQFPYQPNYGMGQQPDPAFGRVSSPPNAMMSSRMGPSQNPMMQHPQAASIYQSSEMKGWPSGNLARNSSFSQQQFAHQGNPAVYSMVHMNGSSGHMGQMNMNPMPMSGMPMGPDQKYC
LRH-1 inv ag: inverse agonists of human LRH-1 (NR5A2). 0.13% of 360,000 active. AID 602396. HEK293T StAR-luciferase reporter, LRH-1 transfected, 24 h. inhibition, % at 3.6 µM;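 active means inhibition above the mean inhibition of all tested compounds plus 3 SD, cut at about 73% in these data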;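 further: 0% = DMSO wells and 100% = reporter-only cells lacking LRH-1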
NCOA1 inh: inhibits human SRC1 coactivator; HEK293 GAL4-SRC1 luciferase reporter, luminescence; inhibition, % at 3.6 µM; 0.12% of 360,000 active;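 active means inhibition above the campaign mean plus 3 SD, with each screening campaign given its own cutoff, cut at about 60% in these data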;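 further: 0% = DMSO treated cells and 100% = gossypol at 36 µM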
Gli-Sufu block: Gli-Sufu pathway antagonism; Sufu-KO-LIGHT fibroblasts, Gli luciferase reporter luminescence; inhibition, % at 5 µM; 0.74% of 340,000 active; AID 588413;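 active means inhibition above about 55%, limit read from the data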;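 further: 0% = DMSO-treated cells and 100% = wells with medium but no cells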
NCOA2 inhibitor: inhibits human steroid receptor coactivator 2; Q15596; HEK293 GAL4-SRC2 luciferase reporter, luminescence; inhibition, % at 9 µM; 0.17% of 370,000 active;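 active means inhibition above the mean inhibition of all tested compounds plus 3 SD, set per campaign, cut at about 52% in these data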;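 further: 0% = DMSO treated cells and 100% = cells given Gossypol at 36 µM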
COUP-TFII inh: inhibitors of human COUP-TFII (NR2F2). inhibition, % at 8.6 µM. HEK293T NGFI-A luciferase reporter, luminescence. 0.7% of 370,000 active. P24468;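 active means inhibition above a per-plate cutoff, mean inhibition of test wells between control levels plus 3 SD, cut at about 38% in these data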;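 further: cells cotransfected with COUP-TFII expression vector driving the NGFI-A reporter; 0% = median of COUP-TF2 test wells and 100% = reporter-only cells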
Gli antag conf: Gli-SUFU antagonism confirmation, single concentration; 40% of 2,500 active; shares compounds with Gli-Sufu block; Sufu-KO-LIGHT cells, Gli luciferase reporter, luminescence; inhibition, % at 5 µM; AID 602428;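 active means mean inhibition at 5 µM reaching about 45%, limit read from the data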;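 further: plate controls were DMSO-treated cells for no effect and wells lacking cells for full effect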
SufuKO cytotox: cytotoxic in Gli-SUFU antagonist counter-screen; 32% of 2,500 active; AID 651994; shares compounds with Gli-Sufu block; Sufu-KO-LIGHT cells cytotoxicity, ATP luminescence; cytotoxicity, % at 5 µM;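 active means mean cytotoxicity at 5 µM above about 25%, limit read from the data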;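 further: cells exposed to compound overnight for roughly 16 to 18 hours; plate controls were DMSO wells with cells for no effect and medium without cells for full effect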
Wnt3a cs: inhibits Wnt3a reporter, counter-screen for Gli-SUFU antagonists; shares compounds with Gli-Sufu block; Wnt-LIGHT cells, Wnt3a-driven luciferase reporter, luminescence; inhibition, % at 6.25 µM; 20% of 2,500 active;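 active means mean inhibition above about 25%, limit read from the data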
* marks the source's active call; other numbers are inactive results; · = no result given.

SMILES | SRC3 inh | LRH-1 inv ag | NCOA1 inh | Gli-Sufu block | NCOA2 inhibitor | COUP-TFII inh | Gli antag conf | SufuKO cytotox | Wnt3a cs
Cn1c(=O)c2c(nc(NCc3ccc4c(c3)OCO4)n2Cc2ccccc2)n(C)c1=O | 2.0 | 16.6 | 6.9 | 63.7* | -8.2 | 5.6 | 62.2* | 32.1* | 7.9
COc1ccc(CCNC(=O)C2CCCN(S(=O)(=O)N3CCCCCC3)C2)cc1OC (stereo unspecified) | 7.3 | 6.8 | 9.0 | 53.6 | -16.6 | -0.4 | 13.8 | 6.4 | 5.3
COC(=O)[C@@H](c1ccccc1)N(C)S(=O)(=O)c1cccc(S(=O)(=O)N(C)[C@@H](C(=O)OC)c2ccccc2)c1 | 27.1 | 19.4 | 2.0 | 57.4* | 25.7 | 8.4 | 33.3 | 32.5* | 21.6
Nc1ccc(C(=O)N/N=C\c2cc(N=Nc3cccc4ccccc34)ccc2O)cc1 | 60.9 | 17.1 | 46.2 | 66.6* | 23.8 | 2.0 | 65.5* | 40.5* | 58.7*
CCO[C@@H]1OC(C(=O)N2CCOCC2)=C[C@H](C2CC2)[C@H]1CCCO | -1.9 | -17.7 | -4.6 | -17.3 | -14.3 | 2.2 | · | · | ·
COc1cccc(/C=C/c2ccncc2)c1OC | 18.3 | -29.3 | -37.9 | 56.3* | -58.0 | -14.2 | 45.5* | 20.7 | -1.4
CCN(CC)C(=O)CC[C@@H]1CC[C@]2(CCCN(Cc3cccc4ccccc34)C2)O1 | · | · | · | · | 23.2 | 9.4 | · | · | ·
O=C(/C=C/c1ccco1)Nc1ccc(-c2nc3ccccc3[nH]2)cc1 | -30.4 | -66.3 | -44.8 | 66.8* | 0.6 | 14.0 | 54.5* | 7.9 | -21.7
c1ccc(N2CCN(c3c4c(nc5ncnn35)CCC4)CC2)cc1 | 4.4 | -9.3 | -0.8 | 13.0 | -6.4 | 3.3 | · | · | ·
Cn1c(=O)c2c(nc(NCc3ccc4c(c3)OCO4)n2Cc2ccccc2F)n(C)c1=O | -29.5 | 0.3 | -23.0 | 42.3 | -49.7 | 0.4 | · | · | ·
Cc1c(Cl)cccc1NC(=O)CCN1CCC(C(N)=O)CC1 | -2.5 | -11.5 | 12.1 | 57.2* | 6.5 | -10.7 | 21.4 | 2.6 | 18.6
O=C(c1ccccc1)N1CCN(C(=O)N2CCOCC2)CC1 | 9.5 | -3.5 | 4.0 | 2.8 | 18.7 | 6.3 | · | · | ·
COc1ccc(-n2c(-c3ccc(Br)cc3)c[n+]3c2CCCCC3)cc1 | 34.7 | 17.0 | 19.9 | 87.6* | -21.7 | 25.7 | 86.4* | 41.4* | 23.4
O=C(c1ccccc1Cl)N1CCC(Oc2cccnc2)CC1 | · | · | · | · | 13.3 | -1.9 | · | · | ·
COc1cccc(CN2CCN(S(=O)(=O)c3ccc(Br)cc3)CC2)c1 | -0.1 | 5.6 | -2.0 | 6.6 | 12.3 | -7.9 | · | · | ·
O=C1C(NC(=O)N2c3ccccc3C=Cc3ccccc32)CCCCN1Cc1cccc(C(F)(F)F)c1 (stereo unspecified) | · | · | · | · | -21.1 | 22.7 | · | · | ·
Nc1nc(=O)n(C2CC(O)C(CO)O2)cc1F (stereo unspecified) | 61.0 | -27.4 | 60.1 | 65.7* | 10.3 | -40.9 | 46.5* | 17.0 | 45.2*
COCCn1c(C)cc(C2=NNC(=Nc3ccccc3)SC2)c1C | 39.2 | 43.3 | 31.6 | 54.1 | 22.3 | 26.8 | 12.4 | 40.0* | 19.4
COc1ccc([C@H]2OC(=O)C[C@H]2C(=O)N2CCN(c3ccccc3Cl)CC2)cc1OC | · | · | · | · | 11.9 | 15.0 | · | · | ·
Cc1sc2ncnc(NCC3CCCO3)c2c1C (stereo unspecified) | 10.9 | 23.2 | -6.9 | 21.7 | 16.5 | 10.6 | · | · | ·
COc1ccc(-c2nc3ccccc3n2Cc2ccccc2)cc1 | -7.0 | -6.6 | -13.7 | 7.9 | -34.8 | -11.3 | · | · | ·
COc1ccc(-n2nc3c(N4CCC(C(=O)NC5CCCCC5)CC4)nnc(C)c3c2C)cc1 | 5.2 | -3.1 | -24.1 | 90.8* | · | · | 23.9 | 16.8 | -91.9
COc1ccc(-n2cc(-c3ccccc3)[nH]c2=S)cc1 | -42.6 | -71.4 | -44.1 | -32.4 | -21.8 | -13.9 | · | · | ·
CCOC(=O)/C(N=Nc1ccc(C(=O)O)cc1[N+](=O)[O-])=C(\C)O | 9.9 | -7.1 | -10.2 | 3.6 | -47.4 | 14.6 | · | · | ·
COc1ccc(CNS(=O)(=O)c2cc3c(cc2Br)CC(C)N3C(C)=O)cc1 (stereo unspecified) | · | · | · | · | 11.2 | 32.1 | · | · | ·
SMILES | SRC3 inh | LRH-1 inv ag | NCOA1 inh | Gli-Sufu block | NCOA2 inhibitor | COUP-TFII inh | Gli antag conf | SufuKO cytotox | Wnt3a cs
CN(C(=O)C1CCN(c2cncnc2)CC1)C1CCCCC1 | · | · | · | · | 9.5 | 3.0 | · | · | ·
CC(=O)c1ccc(NC(=O)CSC(C)C)cc1 | -27.3 | -54.2 | -42.9 | 98.7* | -39.4 | -19.5 | -1.4 | 27.8* | -33.6
S=C(Nc1ccccc1)OC1CCC12CCC(c1ccccc1)CC2 (stereo unspecified) | · | · | · | · | 4.8 | -9.7 | · | · | ·
COc1cc2c(c(OC)c1OC)-c1ccc(SC)c(=O)cc1C(NC(=O)c1ccccc1)CC2 (stereo unspecified) | 16.4 | 8.8 | -39.7 | 63.2* | 21.6 | -42.1 | 66.2* | 50.9* | 45.5*
Cc1cccc(NC(=O)C2CCCN(C(=O)Nc3ccccc3)C2)c1C (stereo unspecified) | 13.8 | -17.3 | 0.7 | 57.6* | -21.9 | 10.9 | 3.9 | 24.1 | -17.0
CCOC(=O)C1CCCN(CC(O)COC(c2ccccc2)c2ccccc2)C1 (stereo unspecified) | -4.0 | 22.6 | -10.9 | 69.8* | 21.7 | 6.7 | 8.9 | 10.8 | -32.2
COc1ccc([C@H]2OC(=O)C[C@H]2C(=O)N2CCCC2)cc1OC | · | · | · | · | -4.6 | 2.5 | · | · | ·
Cc1c(C(=O)O)sc2nc(C)n(C)c(=O)c12 | 4.7 | 1.8 | 15.3 | 95.6* | 2.2 | 14.1 | 26.7 | 20.7 | 17.4
CCCC(=O)N(Cc1cc(=O)[nH]c2ccccc12)c1ccc(C)cc1C | -14.1 | 2.8 | 10.8 | -0.9 | 6.0 | -6.5 | · | · | ·
Cn1c(=O)c2c(nc(NCc3ccc4c(c3)OCO4)n2Cc2ccc(F)cc2)n(C)c1=O | -0.9 | 28.7 | 10.3 | 53.5 | -15.0 | 7.1 | 43.8 | 26.8* | 6.5
c1cnc2ccc(C(c3nnnn3C3CCCCC3)N3CCCCC3)cc2c1 (stereo unspecified) | 6.6 | -9.4 | -10.2 | 5.1 | 9.6 | 6.1 | · | · | ·
CC(C)CNC(=O)OCc1cn(Cc2cc(F)cc(F)c2)nn1 | · | · | · | · | 13.2 | -6.1 | · | · | ·
